From PubChem BioAssay
AI-2 QS mod: Vibrio harveyi AI-2 quorum sensing modulators, primary screen, JMH597 strain, luminescence/OD600 ratio. Vibrio harveyi JMH597 AI-2 luminescence/OD600 ratio, 9 h; active compounds read low; strain lacks LuxN and CqsS sensors; 0 = neutral-control median. activity change, % at 7.5 µM. actives 0.4% (n = 300,000); in the data active means activity change below about -75%, passing the limit was not always enough;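 further: luminescence divided by OD600 gain over 9 h not by final OD600 alone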
Rin1-Abl PPI inh: inhibitors of Rin1-Abl protein binding, primary screen, biochemical, TR-FRET; Tyrosine-protein kinase ABL1 (Homo sapiens) + Ras and Rab interactor 1 (Homo sapiens), …; actives 0.4% (n = 360,000); AID 588664, 2011; inhibition, % at 7.35 µM; in the data active means inhibition above about 5%, passing the limit was not always enough
ARNT-TACC3 inh: disruptors of ARNT/TACC3 protein interaction, primary screen, biochemical, AlphaScreen, single concentration; actives 0.66% (n = 390,000); AlphaScreen His-ARNT PAS-B/GST-TACC3 binding, luminescence; TACC3 fragment carries E629A point mutation; Transforming acidic coiled-coil-containing protein 3 (Homo sapiens), Q9Y6A5; inhibition, % at 9.99 µM;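 active means mean inhibition of replicates at least 50% and at least half of replicates each reaching 50%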
sPLA2-III inh: human group III sPLA2 inhibitors, primary screen, biochemical, QFRET, BODIPY PC-A2 liposome substrate; Group 3 secretory phospholipase A2 (Homo sapiens), Q9NZ20; QFRET BODIPY PC-A2 liposome hydrolysis, fluorescence; inhibition, % at 12.2 µM; actives 0.56% (n = 370,000);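 active means inhibition above mean plus 3 SD of compounds lying within the high and low control bounds, cut at about 19% in these data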
Hits are given with their value; – = inactive; · = no result given; + = active, no number. Compounds with a hit are over-represented: about 1.5% of the library has one in this group of screens.

SMILES | AI-2 QS mod | Rin1-Abl PPI inh | ARNT-TACC3 inh | sPLA2-III inh
O=C1NC(=S)NC1=Cc1ccco1 | · | – | 60 | –
COc1cccc(C=NNC(=O)c2ccncc2)c1O | · | – | 68.9 | –
COC(=O)CCC(=O)OC1(C)C(=O)C=C2C=C(C3CC3)N(CCc3c[nH]c4ccccc34)C=C2C1=O (stereo not drawn) | – | – | – | –
O=C1NC(c2ccccn2)Nc2sc3c(c21)CCC3 (stereo not drawn) | – | – | 65 | –
O=C(N/N=C/c1cc([N+](=O)[O-])ccc1O)C1CCCCC1 | – | – | 67 | –
O=C(O)c1ccccc1-c1ccc(/C=c2\sc3nc4cc(Br)cnc4n3c2=O)o1 | – | – | 50 | ·
C[C@@H]1CN([C@H](C)CO)C(=O)c2cc(NS(C)(=O)=O)ccc2O[C@@H]1CN(C)C(=O)Nc1ccc2c(c1)OCO2 | · | · | – | ·
CN(Cc1ccccc1)C(=C(Cl)Cl)C(=C1NCCN1)[N+](=O)[O-] | – | – | – | ·
CC1=NN(c2cc(Cl)c(S(=O)(=O)O)cc2Cl)C(=O)C1 | · | – | 30 | –
COCC(=O)N(C)C[C@H]1Oc2cc(C#CCC3CCCC3)ccc2S(=O)(=O)N([C@@H](C)CO)C[C@@H]1C | · | · | – | ·
COC(=O)CCCCC1SCC2NC(=O)NC21O (stereo not drawn) | – | 87 | – | –
COc1cc(/C=N/NC(=O)CC#N)cc(Br)c1O | – | – | 58 | –
Cc1c(C)c2c(OCC(=O)N3CCC[C@H]3C(=O)O)cc3c(c2oc1=O)CCC(C)(C)O3 | – | – | 128 | –
N/C(=N\S(=O)(=O)c1cc(C(F)(F)F)cc(C(F)(F)F)c1)c1ccncc1 | – | – | – | –
COc1cccc(-c2ccc3c(c2)[C@H]2[C@H](CCN2C(=O)NC2CCCC2)[C@H](CO)N3C)c1 | · | · | + | ·
CC1Oc2ccccc2C=C1/C=N/Nc1ccc(C(=O)O)cc1 (stereo not drawn) | -92 | – | – | –
O=C1C(=Cc2ccc(Br)o2)C(=O)c2ccccc21 | · | 8.7 | – | ·
Oc1ccccc1/C=N/Nc1nn[nH]n1 | – | – | 72 | –
COc1ccc(S(=O)(=O)N(C)C[C@H]2OCCCC[C@H](C)Oc3ccc(NC(=O)NC4CCCCC4)cc3C(=O)N([C@H](C)CO)C[C@H]2C)cc1 | · | · | – | ·
O=C(N/N=C/c1ccccn1)c1ccco1 | – | – | 45 | –
CC(NO)/C(=N\O)c1cccs1 (stereo not drawn) | – | – | – | 24
C#CCOCCOCCOCCNc1nc(N2CCN(C(=O)CCCCCCCCCCNC(=O)Cn3cc(C[C@@H](C)O)nn3)CC2)nc(N2CCN(C(=O)CCCCCCCCCCNC(=O)[C@H](CCCN=C(N)N)n3cc(C[C@@H](C)CC)nn3)CC2)n1 | – | 13 | – | ·
CN1CCc2c(sc3c2C(=O)NC(c2ccccc2)N3)C1 (stereo not drawn) | – | – | – | –
Cc1ccc(CNc2ccc(O)cc2)cc1 | – | – | 24 | –
Cc1ccc(S(=O)(=O)N(C)C[C@H]2Oc3ccc(NC(=O)c4ccncc4)cc3CC(=O)N([C@@H](C)CO)C[C@H]2C)cc1 | · | · | – | ·
SMILES | AI-2 QS mod | Rin1-Abl PPI inh | ARNT-TACC3 inh | sPLA2-III inh
Cc1ccc(NC(=S)c2nc3ccccc3[nH]2)c(C)c1 | – | – | – | 31
C[C@H](CO)N1C[C@H](C)[C@H](CN(C)C(=O)Cc2ccccc2)OCCCC[C@H](C)Oc2ccc(NS(=O)(=O)c3ccc(F)cc3)cc2C1=O | · | · | – | ·
O=C1NC(=O)/C(=C/c2ccco2)N1 | · | – | – | –
C[C@@H](NC(=O)C[C@@H]1C[C@@H]2c3cc(NC(=O)NC4CCCC4)ccc3O[C@@H]2[C@@H](CO)O1)c1ccccc1 | · | · | – | ·
CC(=O)Nc1cccc(NC(=O)CSc2nn3c(=O)c(C)nnc3s2)c1 | – | – | 67 | –
Cc1ccccc1S(=O)(=O)N1C[C@H](O)COC[C@H]2O[C@@H](CC(=O)NCc3ccccc3Cl)CC[C@@H]21 | · | · | – | ·
O=[N+]([O-])c1ccc(O)c(-c2nn[nH]n2)c1 | – | – | 64 | –
Fc1ccc(OCc2nc(-c3cccs3)no2)cc1 | – | – | – | –
O=C(CCc1ccccc1O)N/N=C/c1ccc(Sc2cccc3cccnc23)o1 | – | – | 66 | –
COc1ccc(NC(=S)N(CCCN2CCN(C)CC2)Cc2cccs2)cc1 | – | – | 85 | –
O=C(C[C@@H]1C=C[C@@H](NC(=O)Nc2ccc(C(F)(F)F)cc2)[C@H](CO)O1)NCCN1CCCC1 | · | · | – | ·
C[C@@H]1CN([C@@H](C)CO)C(=O)c2cccc(NC(=O)Nc3ccc(F)cc3)c2O[C@H]1CN(C)S(=O)(=O)c1cccs1 | · | · | – | ·
COCc1c(C(=O)N/N=C/c2c[nH]c3ccccc23)nnn1-c1nonc1N | – | – | – | –
CCOC(=O)N/N=C(/C)c1ccc([N+](=O)[O-])o1 | -88 | – | – | –
CC1(C)CSC(=S)N1S(=O)(=O)c1ccccc1 | – | – | 64 | –
O=C(Cc1ccccc1)N1C[C@H]2[C@@H](c3ccccc31)[C@H](CO)N2C(=O)C1CCCCC1 | · | · | – | ·
CO[C@H]1CN(C)C(=O)c2cc(NC(=O)Nc3ccc(F)cc3)ccc2OC[C@@H](C)NC[C@@H]1C | · | · | – | ·
C[C@@H]1CN([C@@H](C)CO)C(=O)c2cccc(NC(=O)NC3CCCCC3)c2O[C@H]1CN(C)C(=O)NC1CCCCC1 | · | · | – | ·
O=C(C[C@H]1CC[C@H]2NC[C@@H](O)COC[C@@H]2O1)Nc1ccccc1 | · | · | – | ·
C[C@H](CO)N1C[C@H](C)[C@@H](CN(C)Cc2ccc(Oc3ccccc3)cc2)Oc2ccc(NS(C)(=O)=O)cc2CC1=O | · | · | – | ·
CC(C)c1ccc(NC(=O)COc2ccccc2)cc1 | – | – | – | –
CCc1ccc(NC(=O)CSc2ccc(-c3cccnc3)nn2)cc1 | – | – | – | –
O=C(NCc1ccc(F)cc1)c1nc(-c2cccs2)no1 | -76 | – | · | –
Cc1cccc(C)c1NC(=S)N(CCN(C)C)C(C)c1ccccn1 (stereo not drawn) | – | – | 45 | –
Cc1ncc(CO)c(/C=N/NC(=O)c2ccc(Br)cc2)c1O | – | · | · | ·
SMILES | AI-2 QS mod | Rin1-Abl PPI inh | ARNT-TACC3 inh | sPLA2-III inh
CCCN1CCCc2cc(CN)ccc21 | – | – | 31.9 | –
COC(=O)CCC(=O)OC1(C)C(=O)C=C2C=C(C3CC3)N(CCCOC(C)C)C=C2C1=O (stereo not drawn) | – | – | 75 | ·
CN(Cc1ccccc1)C(=O)c1ccc(Nc2nc(C(N)Cc3ccccc3)cs2)nc1 (stereo not drawn) | · | – | · | –
CNC(=O)C[C@@H]1CC[C@H]2[C@@H](COC[C@H](O)CN2Cc2ccc(C(F)(F)F)cc2)O1 | · | · | – | ·
CCCS(=O)(=O)Nc1cccc(-c2nc3cccnc3s2)c1 | – | – | 46.0 | –
C[C@H](O)C#Cc1cnc2c(c1)C(=O)N([C@@H](C)CO)C[C@@H](C)[C@H](CN(C)C(=O)c1ccncc1)O2 | · | · | – | ·
